The list is not random: actives were taken first. Their share in the collection is about 2.4%.
Abeta yeast res = compounds reversing amyloid beta toxicity in yeast; yeast expressing A-beta42, growth rescue, OD600, 48 h; response scale: 0% DMSO, 100% iron-clioquinol control; Potency, µM (doses to about 46.1 µM), hits mostly activators; hit rate 0.063% among 410,000; AID 1347071; note: nearly all actives have a fitted effect of over 55% in size
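Yeast A-beta toxicity model in growth medium with pinned compounds, 48 h at 30 C; growth read as absorbance at 600 nm. Normalized to FeCl3/clioquinol equimolar mix (positive) and DMSO (negative).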
TDP-43 yeast inh = rescues yeast growth from TDP-43 toxicity; TDP-43 expressing yeast growth rescue, BacTiter-Glo, 24 h; Potency, µM (highest dose often 46.1 µM), actives largely listed as activators; hit rate 1.8% among 410,000; note: nearly all actives have a fitted effect of over 50% in size
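Luminescence from BacTiter-Glo reports growth of TDP-43-expressing yeast after 24 hr at 30 deg C with compound. Cells were raffinose-pregrown to mid-log, then seeded in galactose medium at OD600=0.02.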
A-T KAP1 phos = potential ataxia-telangiectasia treatments restoring KAP-1 phosphorylation | hit rate 0.19% among 320,000 | AID 485349 | Potency, µM (top dose mostly 57.5 µM), hits mostly activators | F2112 A-T fibroblasts, KAP-1 phosphorylation AlphaLISA; neocarzinostatin DNA damage 30 min before lysis; note: nearly all actives have a fitted effect of over 45% in size
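hTERT-immortalized A-T patient fibroblasts (F2112), 500 cells/well in OPTI-MEM, 1% FBS, got compounds for 60 min, then NCS for 30 min at 37C. Lysates were then assayed for phospho-KAP-1 by AlphaLISA (anti-pKAP1 donor, anti-KAP1 acceptor beads), 6 hr at 25C.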
aSyn rescue = inhibitors of alpha-synuclein toxicity in yeast | Yeast expressing alpha-synuclein, growth rescue, BacTiter-Glo, 24 h | Potency, µM (series often up to 46.1 µM), hits mostly activators | hit rate 0.14% among 370,000; note: nearly all actives have a fitted effect of over 65% in size
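Readout is rescue of growth in alpha-synuclein-expressing yeast, so inhibitors of toxicity appear as activators. Growth after 24 hr at 30 deg C in galactose medium is quantified by luminescence.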
Mito fusion act = blocks mitochondrial division or promotes mitochondrial fusion; S. cerevisiae fusion-defective mutant growth rescue, CellTiterGlo 48 h; hit rate 0.23% among 320,000; AID 485298; Potency, µM (series often up to 46.1 µM), hits mostly activators; note: nearly all actives have a fitted effect of over 45% in size
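Luminescent cell viability in 1536-well qHTS format served as the measure of rescued growth in ts fusion-mutant S. cerevisiae cultured on non-fermentable YPEG for 48 hours at 37C.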
FUS suppressor = suppressors of FUS proteinopathy in yeast | AID 1347120 | S. cerevisiae FUS-expressing, growth rescue, OD600, 24 h | Potency, µM (top dose mostly 76.6 µM), most hits filed as activators | hit rate 0.24% among 390,000; note: nearly all actives have a fitted effect of over 55% in size
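Yeast expressing FUS under galactose induction, OD 0.005 in 2% galactose medium; compounds in a dilution series, 24 h at 30C. Growth rescue by absorbance at 600 nm; CP55940 positive control, DMSO negative.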
A number is an active result; i = inactive; ? = inconclusive; nt = no result given; [ ] = remark or other dose. Calls come from the whole dose curve; as a rule, active = well fitted curve in the direction sought with a large enough effect; inconclusive = small, poorly fitted or top-dose-only effect, or another doubt; inactive = no such curve, though single readings can be large; an effect the other way counts as inactive or inconclusive.

SMILES	Abeta yeast res	TDP-43 yeast inh	A-T KAP1 phos	aSyn rescue	Mito fusion act	FUS suppressor
Cc1cccc(-c2nc(C)c(CCNC(=O)c3cccs3)s2)c1	i	15.8µM	nt	i	nt	i
CC(C)N(Cc1ccccc1)C(=O)c1cc2ccc3cccnc3c2[nH]1	i	22µM	nt	nt	nt	i
COC(=O)c1cccc(NC(=O)c2ccc(OC)c(Cl)c2)c1	i	11.2µM	i	i	i	i
O=C(COC(=O)/C=C/c1ccco1)NCc1ccc2c(c1)OCO2	i	16µM	i	i	i	i
CCn1cc2nc(SCc3cccc(OC)c3)n(Cc3ccc(Cl)cc3)c(=O)c2n1	i	i	nt	nt	nt	?
N#Cc1nc(COc2ccccc2F)oc1NCc1ccc(F)cc1	i	i	32µM	i	i	i
COc1ccc(C2=C(C)C(N3CCC(C(=O)Nc4ccc(F)cc4C)CC3)=NS2(=O)=O)cc1	i	?	nt	nt	nt	i
COC(=O)c1sc(=S)sc1C(=O)OC	i	13µM	i	?	i	i
CCOC(=O)CSc1nnc(CNc2ccc(Cl)cc2)n1Cc1ccccc1	i	14µM	i	?	i	i
CCCCCCCCCS(=O)(=O)N/N=C/c1cccc([N+](=O)[O-])c1	i	i	i	i	?	i
CCS(=O)(=O)c1c(S(=O)(=O)CC)c2cc(C(C)(C)C)ccn2c1C(=O)c1ccc(F)cc1	i	i	nt	i	nt	i
CN1CCc2cc(O)c(O)cc2C(c2ccccc2)C1 (stereo not drawn)	i	i	i	i	?	i
Cc1cccc(-n2c3nc(=O)n(C)c(=O)c-3cc3c(Cl)cccc32)c1C	i	i	nt	nt	nt	i
O=CN1Cc2ccccc2-c2ccccc2C1	i	13µM	i	i	i	i
COc1ccc(CCNc2ncnc3c2c(-c2ccccc2)cn3-c2ccc(F)cc2)cc1OC	i	?	nt	nt	nt	?
CC(C)N(C(=O)[C@H]1CC(CC(=O)NCCC2=CCCCC2)C(=O)N2CCc3c([nH]c4ccccc34)[C@]12C)C(C)C (stereo partly drawn)	i	35µM	i	?	nt	?
CCCCCC(=O)NC1CCCCN(Cc2ccc(Cl)cc2)C1=O (stereo not drawn)	nt	nt	nt	nt	nt	i
CCCCSc1ccc2nc(-c3ccc(C#N)cc3)cn2c1	i	11.2µM	i	i	i	i
CC(=O)NC(c1ccc(F)c(F)c1)c1nc(-c2ccc3c(c2)OCO3)cs1 (stereo not drawn)	i	i	nt	i	nt	i
CCc1ccccc1OCC(=O)Nc1ccc(F)c(S(=O)(=O)N2CCOCC2)c1	i	16µM	i	i	i	i
Cc1ccccc1-n1c2nc(=O)[nH]c(=O)c-2cc2c(Cl)cccc21	i	3.5µM	nt	nt	nt	i
CCCCNC(=O)CN1C(=O)c2cccnc2Sc2ccccc21	i	i	nt	nt	nt	i
NNC(=O)c1cccc(S(=O)(=O)Nc2cc(Cl)ccc2Cl)c1	i	i	28.2µM	i	i	i
COc1ccccc1N1CCN(C(=O)Nc2cccc(Cl)c2)CC1	i	i	i	i	i	i
COc1cccc(C(=O)NCC(=O)OCc2cc(=O)n3nc(C)sc3n2)c1	i	i	nt	nt	nt	i
SMILES	Abeta yeast res	TDP-43 yeast inh	A-T KAP1 phos	aSyn rescue	Mito fusion act	FUS suppressor
CCOC(=O)C1=C(C)N=c2s/c(=C\c3ccc(OCC(=O)O)c(OC)c3)c(=O)n2C1c1ccc(OC)cc1 (stereo not drawn)	i	i	i	i	i	35.5µM
COCCN(CCOC)c1ncnc2c1c(-c1ccccc1)cn2-c1ccc(C)c(Cl)c1	i	25µM	nt	nt	nt	i
O=[N+]([O-])c1ccc(CNc2cccc(F)c2)s1	?	11.2µM	i	i	i	i
CCc1c(N)nc(N)nc1Nc1ccccc1Cl	i	i	nt	i	nt	i
Cc1nc(-c2ccccc2)sc1C(=O)/C=C/c1ccc(Cl)cc1	i	i	i	i	i	i
NC(=O)C1CCN(C(=O)c2ccc(-c3ccccc3Cl)o2)CC1	i	i	i	i	i	nt
Cc1noc(C)c1-c1ccc(C(=O)NCc2cccs2)c2occc12	i	15.8µM	nt	i	nt	i
Cc1ccc(-n2c(C)nc3c(cnn3-c3ccccc3Cl)c2=O)cc1C	i	11µM	nt	i	i	i
CN(C)c1ccc(/C=C/c2ccnc3c(Cl)ccc(Cl)c23)cc1	nt	nt	nt	i	nt	nt
Cc1ccc(CNC(=O)C(Cc2ccccc2)NS(=O)(=O)c2ccc(Br)s2)cc1 (stereo not drawn)	i	i	i	i	17.8µM	i
CC(C)C1OC2c3cccc4cccc(c34)C2N1c1ccccc1 (stereo not drawn)	i	12.6µM	i	i	i	i
CC(=O)c1ccc(NC(=O)c2ccc(-c3ccc(Cl)cc3)o2)cc1	i	11.2µM	nt	nt	nt	i
COc1ccc2c(c1)CCc1sc(NC(=O)c3ccco3)nc1-2	i	20µM	i	i	i	i
Cc1ccc(/C=N/NC(=S)N2CCOCC2)cc1	?	22.4µM	i	i	i	nt
CS(=O)(=O)OC12CCCN(C1)/C(=C/c1ccc(Cl)cc1)C2 (stereo not drawn)	nt	nt	nt	nt	nt	i
Cc1cccc(Nc2nc(-c3ccc(O)c(O)c3)cs2)n1	i	i	i	i	i	i
COC(=O)CS(=O)(=O)c1nc2ccccc2nc1N1CCCCC1	i	20µM	nt	nt	nt	i
C=C1CCC2C(C)(C)[C@H](O)CC[C@@]2(C)[C@@H]1COc1cc(=O)oc2ccccc12 (stereo partly drawn)	i	i	i	i	14µM	35µM
CC(=O)N1CCN(/[N+]([O-])=N/Oc2ccc([N+](=O)[O-])cc2[N+](=O)[O-])CC1	nt	nt	nt	i	nt	nt
CC(C)(C)OC(=O)N1CCC(c2ccc[nH]2)(c2c[nH]c3ccccc23)CC1	nt	nt	nt	nt	nt	i
O=C1ON=C(c2ccccc2)/C1=C/c1ccc(OS(=O)(=O)c2ccccc2)cc1	i	12.6µM	i	i	i	nt
CCCC1CCC2(CCC(=O)N2CCSc2ccccc2)CC1 (stereo not drawn)	nt	nt	nt	nt	nt	i
O=C(Cc1ccc(-c2ccccc2)cc1)Nc1ccccn1	i	14µM	i	i	i	i
COc1ccc(C)cc1NC(=O)c1oc2ccc(S(=O)(=O)N3CCC4(CC3)OCCO4)cc2c1C	i	i	nt	nt	nt	i
CCCCSc1nnc2c(n1)OC(c1ccc(Br)s1)Nc1ccccc1-2 (stereo not drawn)	i	i	nt	nt	nt	i
SMILES	Abeta yeast res	TDP-43 yeast inh	A-T KAP1 phos	aSyn rescue	Mito fusion act	FUS suppressor
O=C(CCCn1c(=O)c2cccn2c2ccc(F)cc21)NCCc1ccccc1	i	i	nt	nt	nt	i
O=S1(=O)c2c(NCc3ccco3)cccc2Oc2ccccc2CN1Cc1cn(Cc2cccc(F)c2)nn1	nt	nt	nt	nt	nt	i
O=C(CC1CC2CCC1C2)N1CCN(S(=O)(=O)c2ccccc2C(F)(F)F)CC1 (stereo not drawn)	i	22µM	i	i[1.84 µM]	i	?
C=CC(=O)N1CCC[C@@H](n2nc(-c3ccc(Oc4ccccc4)cc3)c3c(N)ncnc32)C1	nt	nt	nt	i	nt	nt
O=C(c1ccc(-c2cc(Cl)ccc2Cl)o1)N1CCOCC1	i	?	i	i	i	i
Cc1ccc(Sc2nnc(-c3ccccc3)cc2C#N)cc1	i	i	i	i	i	i

Screening results: PubChem BioAssay, National Center for Advancing Translational Sciences (NCATS)
